Results on 114 compounds are retold here after PubChem BioAssay AID488969 (Vanderbilt High Throughput Screening Facility, 2010).

Whole data set: some 110,000 compounds, median “z-score” near -0.1, cut for the highest 2% near 2. The entries come from a sample that favours the highest values as a whole. Activity calls are given as the source filed them.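 Rule for the calls: active = z-score in the third read window above 3 or below -3; inactive = the rest.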

Sequence of Metabotropic glutamate receptor 8 (Rattus norvegicus) (P70579 whole entry, looked up): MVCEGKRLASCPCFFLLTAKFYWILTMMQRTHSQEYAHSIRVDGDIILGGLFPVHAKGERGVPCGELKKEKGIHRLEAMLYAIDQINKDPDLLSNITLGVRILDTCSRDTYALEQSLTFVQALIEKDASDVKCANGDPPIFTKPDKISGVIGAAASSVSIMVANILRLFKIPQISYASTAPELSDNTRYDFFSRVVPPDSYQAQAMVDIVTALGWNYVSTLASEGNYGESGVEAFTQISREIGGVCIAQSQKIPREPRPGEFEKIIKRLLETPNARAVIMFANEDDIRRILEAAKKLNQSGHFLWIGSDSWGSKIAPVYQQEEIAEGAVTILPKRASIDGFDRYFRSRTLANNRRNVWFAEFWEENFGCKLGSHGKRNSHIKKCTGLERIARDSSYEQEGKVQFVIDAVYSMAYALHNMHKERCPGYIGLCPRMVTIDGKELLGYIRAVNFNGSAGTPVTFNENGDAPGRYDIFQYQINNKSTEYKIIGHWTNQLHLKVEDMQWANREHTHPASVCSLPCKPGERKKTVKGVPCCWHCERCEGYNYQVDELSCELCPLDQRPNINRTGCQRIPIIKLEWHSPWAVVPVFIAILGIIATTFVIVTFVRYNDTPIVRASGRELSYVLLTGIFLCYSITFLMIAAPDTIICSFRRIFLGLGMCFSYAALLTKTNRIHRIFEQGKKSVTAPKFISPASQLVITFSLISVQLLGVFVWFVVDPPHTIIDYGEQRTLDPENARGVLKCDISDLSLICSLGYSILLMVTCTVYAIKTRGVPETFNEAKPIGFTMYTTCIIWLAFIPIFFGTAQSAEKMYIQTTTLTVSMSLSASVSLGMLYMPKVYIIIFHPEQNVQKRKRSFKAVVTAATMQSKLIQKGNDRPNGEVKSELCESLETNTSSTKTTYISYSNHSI

The assay addresses Metabotropic glutamate receptor 8 (Rattus norvegicus) (UniProt P70579). Briefly: mGluR8 Gi/Go-coupled signaling modulation – cell-based, rat, thallium flux, HTS, primary screen (AID 488969). The note with it: HEK293 rat mGluR8, GIRK (G protein-gated inwardly rectifying potassium channel) thallium flux, FluoZin2; at 10 µM; stronger effect = higher value; submaximal glutamate (EC20) added with thallium.
`O=C(CCCc1c[nH]c2ccccc12)N1CCN(c2ccc(N3CCOCC3)nn2)CC1` showed a z-score of -0.501.
The figure for `O=C(Nc1nc2ccc(Cl)cc2s1)c1ccc(Br)o1` is 6.8 (active); for `COC(=O)c1cc(-c2ccccc2)on1` it is -1.87; for `Cc1ccc(-c2cc(C(=O)N3CCCC3)no2)cc1` it is -0.457.
As to `Cn1c(SCC(=O)N2c3ccccc3CCc3ccccc32)nnc1-c1ccc(O)cc1`, the z-score was 5.88 (active).
For `O=c1[nH]cnc2sc3c(c12)CCN(Cc1ccccc1)C3` the value was 0.233; for `CC1CCN(Cc2nnnn2-c2cccc([N+](=O)[O-])c2)CC1`, -0.243.
Regarding `S=c1[nH]nc(-c2ccc3ccccc3n2)n1-c1ccc2ncccc2c1`, the z-score turned out to be -0.148.
The figure for `O=C(NC(=S)Nc1nc2ccccc2s1)c1cccs1` is 11.7 (active); for `CCCCCCOC(=O)C(C#N)c1nc2ccccc2nc1N1CCCCC1` (centres undefined) it is -0.00593.
For `COc1ccc(OCC(O)CN(C2CCCCC2)C2CCCCC2)cc1` (centres undefined) the value was 0.744.
`COc1ccc(NC(=O)Nc2ccc(Br)cn2)cc1OC` registered a z-score of -0.221.
The figure for `O=C1c2ccccc2-c2cccc(NS(=O)(=O)c3ccc(C(F)(F)F)cc3)c21` is 2.66; for `Cc1ccc(Nc2nc3ccccc3s2)cc1` it is 0.0689; for `O=[N+]([O-])c1cc(/C=N/Nc2nc(N3CCOCC3)nc(N3CCOCC3)n2)ccc1Cl` it is -0.222.
Turning to `Cc1ccc(CO/N=C\Cc2snc(Sc3ncc(C(F)(F)F)cc3Cl)c2C#N)cc1`, the z-score was 0.0198.
The figure for `COc1ccc(C(=O)C(c2ccccc2)N2CCOCC2)cc1` (centres undefined) is 2.44; for `Cc1ccccc1CSCc1nc2ccccc2[nH]1` it is -0.127.
For `COc1ccc(S(=O)(=O)N(C)CC(=O)Nc2ccc(C(F)(F)F)cc2)cc1Cl` the value was 1.57; for `COc1ccc(C(=O)NC2CCCCCC2)cc1S(=O)(=O)N1CCCc2ccccc21`, -0.00531.
The figure for `CCOC(=O)Nc1nnc(-c2ccc(OC)cc2)s1` is 0.0823; for `Cc1ccc(S(=O)(=O)N(CCC(=O)O)Cc2ccc(Cl)cc2)cc1` it is -0.125; for `Cc1ccc(NC(=S)c2nc3ccccc3[nH]2)c(C)c1` it is 6.64 (active).
With `O=C(c1ccc([N+](=O)[O-])cc1)N(Cc1ccc(Cl)cc1)N1C(=O)CCCC1=O`, the z-score is -0.682.
Turning to `CC1CCN(c2ccccc2NC(=S)NC(=O)c2ccco2)CC1`, the z-score is 3.89 (active).
The figure for `NC(=O)C1CCN(CC(=O)Nc2cccc(C(=O)Nc3cccc(C(F)(F)F)c3)c2)CC1` is -0.137; for `COCCn1c(=S)[nH]c2cc(C(=O)N3CCN(c4ccccc4OC)CC3)ccc2c1=O` it is -0.495.
The figure for `COc1ccccc1N1CCN(C(=O)c2cc(-c3ccco3)on2)CC1` is -0.34; for `CN1CCN(/C=N/c2c(C#N)cnn2-c2ccccc2)CC1` it is 0.237; for `O=C(O)c1ccc(-c2nc(-c3ccccc3)c(-c3ccccc3)[nH]2)cc1` it is -1.56.
The figure for `O=C(c1cccs1)c1cn(CC(=O)N2CCc3ccccc3C2)c2ccccc12` is -0.134; for `N=c1sccn1CC(=O)Nc1ccc(Cl)c(S(=O)(=O)N2CCOCC2)c1` it is 0.131; for `CCCN1CCC(NC(=O)Nc2ccc(F)cc2F)CC1` it is 2.81.
In the case of `CCN1CCN(Cc2cccc(Oc3ccc(Cl)cc3)c2)CC1`, the z-score was 0.924.
For `COCCn1c(C)cc(C2=NNC(=Nc3ccccc3)SC2)c1C` the value was -0.413; for `COc1cccc(C2C3=C(CC(C)(C)CC3=O)Nc3cc4c(cc32)OCO4)c1` (centres undefined), 2.12; for `CCOC(=O)NC(Nc1ccc(S(N)(=O)=O)cc1)(C(=O)OCC)C(F)(F)F` (centres undefined), 0.00287.
For `CCOc1ccc(NC(=O)c2cc3cc4ccc(OC)cc4nc3o2)cc1` the value was 0.334; for `Cc1cccc(N=C2NC(=O)CS2)c1`, 0.297.
`Cc1c(C#N)c2ncn(Cc3ccccc3)c(=O)c2n1-c1ccccc1` registered a z-score of -0.85.
Compound `CCC(=O)Nc1ccc(NC(=O)c2cccc(OC)c2)nc1` returned a z-score of 0.209.
For the compound `CCN(CC)C(=O)CSc1nnc(-c2ccccc2)c(-c2ccccc2)n1`, the z-score is -0.489.
The figure for `O=c1nc(NCc2ccccc2Cl)cn[nH]1` is 0.66; for `O=c1c2c(nc3c(-c4ccccc4)c[nH]n13)CCCC2` it is 3.66 (active).
For `COc1ccc(OC)c(-c2c[n+](=O)c3c(n2[O-])CCCC3)c1` the value was 0.0184.
The figure for `c1ccc(-c2cn3nc(-c4ccccc4)c(-c4ccccc4)nc3n2)cc1` is -1.03; for `CCCC(=O)OCC(=O)Nc1ccc(N=Nc2ccccc2)cc1` it is 0.427; for `O=C(NCc1ccco1)C(Cc1ccccc1)NS(=O)(=O)c1cccc2nsnc12` (centres undefined) it is -0.0409.
Turning to `CC(C)NC(=S)N/N=C/c1cc(Br)ccc1O`, the z-score is 6.43 (active).
For `O=C(COc1ccccc1)NC(=S)Nc1cccc(NC(=O)c2ccccc2Cl)c1` the value was -0.164.
The figure for `COCCCNC(=O)Cn1ncc2ccsc2c1=O` is -0.327; for `Cc1ccc(/C(O)=C2/C(=O)C(=O)N(CCN3CCOCC3)C2c2cccs2)cc1` (centres undefined) it is -0.157; for `CCOC(=O)C1CCN(C(=O)CSc2nnc(-c3ccco3)n2-c2ccccc2)CC1` it is -0.369.
The compound `O=C(CS(=O)CC(=O)N(c1ccccc1)C(C(=O)NC1CCCCC1)c1ccco1)Nc1ccc(F)cc1` (centres undefined) came in with a z-score of -0.245.
The figure for `Cc1cc(C)c(S(=O)(=O)c2ccccc2)c(OC(=O)c2c(Cl)cccc2Cl)n1` is -0.286; for `O=c1[nH]c2ccc(Cl)cc2c(-c2ccccc2)c1N1CCN(CCO)CC1` it is 0.464; for `CCc1ccc(S(=O)(=O)Nc2c(C)nn(C)c2C)cc1` it is -0.343.
For `CS(=O)(=O)N1CCC(C(=O)Nc2ccc3c(c2)OCCO3)CC1` the value was 0.0973.
As for `CC(C)c1ccc(S(=O)(=O)c2n[nH]n3c2nc(=O)c2ccccc23)cc1`, the z-score is 2.66.
The figure for `C=CCNC(=S)Nc1sc2c(c1C(=O)OCC)CC(C(C)C)OC2` (centres undefined) is 8.63 (active); for `O=C(OCc1nc2ccc(Cl)cc2n1CCO)c1ccc(O)cc1` it is -0.133; for `CCOC(=O)c1c(-c2ccc(C)o2)csc1NC(=O)CSc1nnc(C)s1` it is -1.11.
For `COc1ccc(C2CC(=O)C=C(NCCC(C)C)C2)cc1` (centres undefined) the value was 0.226.
For `O=C(Cn1nnc(-c2ccccc2)n1)Nc1ccc2c(c1)OCO2` the value was 0.199; for `Cc1cccc(NC2=NC(=S)N(CC#N)C23CCCCC3)c1`, 1.02.
With `CN1CCN(c2ccccc2NC(=O)COc2ccccc2)CC1`, the z-score was -0.109.
For `COCC(=O)Nc1nc2ccc(C)cc2s1` the value was 0.0888.
The figure for `CC(C)OC(=O)CSc1nnc(Cc2ccccc2)n1Cc1ccco1` is -0.4; for `CCN(CC)CCC(=O)Nc1ccc2c(c1)N(C(=O)CN(CC)CC)c1ccccc1CC2` it is -0.214.
In turn, `COC(=O)c1[nH]c2ccccc2c1NC(=O)/C=C/c1ccc2c(c1)OCO2` registered a z-score of 0.563.
For `CC1CCCCC1NC(=O)COn1nnc2ccc(Cl)cc21` (centres undefined) the value was -0.171; for `O=C(N/N=C/c1ccc[nH]1)c1cccc([N+](=O)[O-])c1`, -0.104.
For `S=C(NCc1ccco1)Nc1ccc(N2CCOCC2)cc1` the value was -0.00184; for `Cn1cccc1Cc1nnc(SCC(=O)N2CCCCCC2)n1-c1ccc(F)cc1`, 2.24.
Regarding `CC(C)(C)c1ccc(CN2C3=NCCCN3c3ccccc32)cc1`, the z-score was 4.19 (active).
With `CC(C)OC(=O)C1C2C=CC3(CN(Cc4cccs4)C(=O)C13)O2` (centres undefined), the z-score worked out at 0.0334.
The figure for `CCN(CCO)c1ncnc2c1sc1nc(C(C)C)c3c(c12)CC(C)(C)OC3` is -0.241; for `CC12CC3(C)CC(C)(C1)CC(C(=O)NC(=S)N1CCOCC1)(C2)C3` it is 8.61 (active); for `CCNC(=O)COC(=O)C1C(C(=O)OCC)=C(C)NC(C)=C1C(=O)OCC` it is -0.145.
Turning to `Cc1ccccc1Nc1nc2nonc2nc1N1CCOCC1`, the z-score is 6.03 (active).
For `COC(=O)CSc1nc(NC#N)nc(NC(C)C)n1` the value was -0.00648; for `N#CC1(C#N)C2=C(CCCC2)NC(c2ccccc2)C1(C#N)C#N` (centres undefined), -0.0942.
The figure for `CCCC(=O)Nc1ccc(NC(=O)C2CC2)cn1` is 13.2 (active); for `C/C(=N\NC(N)=S)C12CC3CC(CC(C3)C1)C2` it is 2.47.
The figure for `CC(=O)/C(=N\Nc1ccccc1)Sc1nnc(-c2ccccc2)n1-c1ccccc1` is -0.24; for `CC(C)OCCCNC(=O)C(C)Oc1ccccc1` (centres undefined) it is -0.305.
In turn, `O=C(CCC1CCCC1)N1CCN(C(=O)c2ccco2)CC1` gave a z-score of 2.43.
In the case of `Cc1cccc(C(=O)NC(=S)N2CCN(C(=S)NC(=O)c3cccc(C)c3)CC2)c1`, the z-score turned out to be 0.153.
For `S=C(NCC1CCCO1)Nc1ccc(Cl)cc1Cl` (centres undefined) the value was 0.145.
In the case of `O=C(N1CCOCC1)C12CC3CC(C1)CC(C(=O)N1CCOCC1)(C3)C2`, the z-score came to 0.153.
For `CC(=O)c1cnn(-c2cc(Oc3ccc(F)cc3)ncn2)c1C` the value was 0.354; for `COC(=O)c1ccc(CSc2nc3c(cnn3-c3ccccc3)c(=O)[nH]2)o1`, -0.686.
For `O=[N+]([O-])c1cc(C(F)(F)F)ccc1N1CCN(S(=O)(=O)c2ccc3ccccc3c2)CC1` the value was -0.295; for `CC1CCN(CCCOc2ccc(OCc3ccccc3)cc2)CC1`, 0.441.
`C/C(=N\NC(=O)c1ccccc1)c1ccc2c(c1)OCO2` gave a z-score of -0.195.
For `O=C(Nc1ccccc1)C1=C(O)CC(c2ccc(Cl)cc2)N2CCN=C12` (centres undefined) the value was -0.724; for `CCc1ccccc1N(CC)C(=O)CCc1nc(-c2ccc(C)cc2)no1`, -0.0345.
The figure for `Cc1cc(C(=O)COC(=O)Cc2n[nH]c(=O)c3ccccc23)c(C)n1-c1ccc2c(c1)OCCO2` is -0.104.
The figure for `CCCOC(=O)NC(CC)COC(=O)Nc1cc(C)ccc1C` (centres undefined) is -0.0367; for `CCn1c2ccccc2c2cc(/C=N/n3cn[nH]c3=S)ccc21` it is 11.5 (active); for `C=CCNC(=O)CC(=O)N/N=C/c1ccc(F)cc1` it is -0.18.
Consider `O=c1c2ccc(Cl)cc2[nH]c(=S)n1Cc1cccnc1`, for which the z-score worked out at 2.08.
In the case of `Cc1noc(C)c1COc1cccc(C(=O)OCC(=O)NC(=O)c2ccc(OC(F)F)cc2)c1`, the z-score turned out to be -0.262.
The figure for `O=C(COC(=O)C12CC3CC(CC(C3)C1)C2)Nc1nc2c(F)c(F)c(F)cc2s1` is -0.635; for `COc1ccc(OC)c(C(=O)CSc2nccc(-c3ccc(Br)cc3)n2)c1` it is -0.268.
For `CCN1C(=O)CC(N2CCC(Nc3ccc(OC)cc3)CC2)C1=O` (centres undefined) the value was 0.0918.
For `CC(C)CCNC(=O)Cn1c(=O)oc2cc(S(=O)(=O)N3CCc4ccccc43)ccc21` the value was -0.186; for `CCCn1c2c(c(O)c(C(=O)NCCCN(CC)CC)c1=O)CCCC2`, 0.585.
As for `CCCCOc1ccc(Br)cc1/C(C)=N/NC1=NCCN1`, the z-score is 1.54.
The figure for `O=C1c2ccccc2C(=O)N1Nc1ccccc1` is 4.88 (active); for `CSc1ncc(Cl)c(C(=O)NCc2ccc3c(c2)OCO3)n1` it is 0.575.
For `CCOc1ccc(NC(=O)NC23CC4CC(CC(C4)C2)C3)cc1` the value was 4.76 (active); for `C/C(CC(=O)Nc1ccccn1)=N\NC(=O)c1ccc2ccccc2c1`, -0.53; for `FC(F)Sc1ccc(-n2cc(-c3ccccc3)[n+]3c2CCC3)cc1`, -0.0431.
